Results filed as inconclusive are left out. Activity calls are given as the source filed them. Unless noted, calls come from the whole dose curve; as a rule, active = well fitted curve in the direction sought with a large enough effect in the repeat runs; inconclusive = weak or mixed curves; inactive = no such curve, though single readings can be large; an effect the other way counts as inactive or inconclusive.
How the values were obtained:
[1] = qHTS assay to identify small molecule antagonists of the retinoid acid receptor (RAR) signaling pathway - cell viability counter screen (AID 1159551); note: nearly all actives have a fitted effect of over 35% in size
Outline: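 ATP-based viability, C3RL4 cells, 6 h at 37 C with 1 uM final retinol co-added after compound; luminescence read 30 min post CellTiter-Glo, RT.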

[2] = qHTS assay to identify small molecule agonists of the retinoic acid receptor (RAR) signaling pathway (AID 1159553)
Outline: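 Quantitative high-throughput format: the Tox21 10K library was tested on C3RL4 RARE-luciferase cells for 6 hr at 37 C and 5% CO2, with luminescence measured after a 30 min room-temperature reagent step.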

[3] = qHTS assay to identify small molecule antagonists of the estrogen related receptor (ERR) signaling pathway from Tox21 library - cell viability counter screen (AID 1224834); note: nearly all actives have a fitted effect of over 30% in size
Outline: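 Compounds in DMSO were pinned onto ERR cells that had been incubated for 6 h, and the plates were held at 37 C for 17.5 h. CellTiter-Fluor reagent was then added and fluorescence was measured after 30 min.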

[4] = target: Luciferin 4-monooxygenase (Photinus pyralis) (UniProt P08659); test: qHTS assay to identify small molecule inhibitors of firefly luciferase (AID 1224835); note: nearly all actives have a fitted effect of over 25% in size
Outline: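 Inhibition of purified Photinus luciferase is measured by luminescence. Substrate levels (D-luciferin, ATP) sit at their KM values. Each compound is tested in a concentration series.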

[5] = qHTS assay to identify small molecule agonists of the constitutive androstane receptor (CAR) signaling pathway - cell viability counter screen (AID 1224836); note: nearly all actives have a fitted effect of over 45% in size
Outline: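 HepG2-CYP2B6-hCAR, 2500 cells/well, 4 h pre-incubation; cpd 15 conc + PK11195 0.75 uM final; 23 h, 37 C/5% CO2; CellTiter-Fluor, fluorescence.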

[6] = qHTS assay to identify small molecule antagonists of the constitutive androstane receptor (CAR) signaling pathway - cell viability counter screen (AID 1224837); note: nearly all actives have a fitted effect of over 45% in size
Outline: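 Cells are seeded, rested 4 hr at 37 C/5% CO2, dosed with compound (15-point series) and 50 nM CITCO, incubated a further 23 hr, and then CellTiter-Fluor reagent is added before fluorescence is read. The line is HepG2 with stable hCAR and CYP2B6-2.2kb.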

[7] = target: Nuclear receptor subfamily 1 group I member 3 (Homo sapiens) (UniProt Q14994); test: qHTS assay to identify small molecule antagonists of the constitutive androstane receptor (CAR) signaling pathway (AID 1224838);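 note: HepG2 cells stably expressing hCAR with CYP2B6 luciferase reporter stimulated by CITCO; nearly all actives have a fitted effect of over 40% in size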
Outline: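 Luminescence from a CYP2B6-2.2kb promoter reporter in hCAR-expressing HepG2 cells reflects CAR signaling. Cells received compounds at 15 concentrations and 50 nM CITCO (final), then incubated 24 h at 37 C/5% CO2.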

[8] = target: Nuclear receptor subfamily 1 group I member 3 (Homo sapiens) (UniProt Q14994); test: qHTS assay to identify small molecule agonists of the constitutive androstane receptor (CAR) signaling pathway (AID 1224839);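 note: HepG2 cells stably carrying human CAR and a CYP2B6 luciferase reporter; nearly all actives have a fitted effect of over 15% in size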
Outline: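 HepG2-CYP2B6-hCAR cells, 2500/well, 4 h pre-incubation; compounds 15 conc.; PK11195 0.75 uM final; 24 h, 37 C/5% CO2; ONE-Glo luciferase read.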

[9] = qHTS assay to identify small molecule antagonists of the estrogen related receptor signaling pathway with the pleiotropic PPARgamma coactivator (PGC) from Tox21 10K library - cell viability counter screen (AID 1224840; active = well fitted cell-killing curve with a large enough effect in the repeat runs, not every such curve was filed as active; note: nearly all actives have a fitted effect of over 40% in size)
Outline: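 Cell viability is measured by CellTiter-Fluor fluorescence in PGC/ERR cells that receive compounds after a 6-hour attachment period and are then incubated 17.5 hours at 37 C.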

[10] = target: Thyrotropin receptor (Homo sapiens) (UniProt P16473); test: qHTS assay to identify small molecule agonists of the thyroid stimulating hormone receptor (TSHR) signaling pathway (AID 1224843; calls by dose curve; note: nearly all actives have a fitted effect of over 45% in size)
Outline: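 A cell-based cAMP HTRF format was run in TSHR-transfected HEK293 cells, 800 per well. Treatment: 30 min, room temperature. Detection: 1 h with labelled cAMP and anti-cAMP cryptate. Concentration-response over 15 points, three replicates.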

[11] = qHTS assay to identify small molecule agonists of the hypoxia (HIF-1) signaling pathway - cell viability counter screen (AID 1224844; calls by dose curve; note: nearly all actives have a fitted effect of over 50% in size)
Outline: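 Viability counter screen: HRE-bla ME-180 cells plated 5 hrs before compound addition, treated 17 hrs at 37C and 5% CO2, then CellTiter-Glo added after the FRET reporter read; luminescence after 30 min.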

[12] = qHTS assay to identify small molecule agonists of H2AX (AID 1224845; active = well fitted activation curve with a large enough effect in the signal ratio in the repeat runs, not every such curve was filed as active; the % refers to the signal ratio)
Outline: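 Phospho-H2AX Ser139 measured by HTRF (ex 320 nm; em 665 and 620 nm) after 24 hr antibody incubation. Compounds, 15 concentrations, 0.76% DMSO, were applied to CHO-K1 cells for 3hr at 37C before lysis.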

[13] = qHTS assay to identify small molecule agonists of the hypoxia (HIF-1) signaling pathway (AID 1224846; active = well fitted activation curve with a large enough effect in the signal ratio in the repeat runs, not every such curve was filed as active; the % refers to the signal ratio)
Outline: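 Agonist mode reporter screen. ME-180 cells stably expressing bla under HRE control received test compounds in DMSO for 17 hrs (37C, 5% CO2), and beta-lactamase activity was then detected with the CCF4-AM FRET substrate.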

[14] = qHTS RealTime-Glo MT Cell Viability Assay in HepG2 cells - 24 hour (AID 1224867); note: nearly all actives have a fitted effect of over 50% in size
Outline: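 qHTS, HepG2, 600 cells/well, RealTime-Glo (NanoLuc + prosubstrate) added with cells; 5 h preincubation; DMSO compound addition; 37 C; luminescence at 0/8/16/24/32/40 h.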

[15] = qHTS assay to identify small molecule antagonists of the estrogen related receptor signaling pathway with the pleiotropic PPARgamma coactivator (PGC) from Tox21 10K library (AID 1224841; call rule not given here; note: actives are mostly falling curves and most rising ones were filed inactive; nearly all actives have a fitted effect of over 50% in size)
Outline: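 Cells stably carrying the PGC/ERR reporter, seeded at 2,000 per well, received pin-transferred compounds 6 h post-plating. Exposure lasted 18 h at 37 C. Signal: One-Glo luminescence.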

[16] = qHTS assay to identify small molecule agonists of the estrogen related receptor signaling pathway with the pleiotropic PPARgamma coactivator (PGC) from Tox21 10K library (AID 1224842); note: nearly all actives have a fitted effect of over 15% in size
Outline: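 Luminescence from One-Glo (30 min, room temperature) measured after PGC/ERR cells had 18 h at 37 C with pinned compound (23 nL in DMSO). Cells had been seeded at 2,000 per well and pre-incubated 6 h.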

[17] = qHTS assay to identify small molecule antagonists of the estrogen related receptor (ERR) signaling pathway from Tox21 library (AID 1224848); note: nearly all actives have a fitted effect of over 50% in size
Outline: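 ERR cell line, 2,000 cells/well. 6 h settle, then compound (DMSO) added; 18 h at 37 C; ONE-Glo luminescence after 30 min RT.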

[18] = qHTS assay to identify small molecule agonists of the estrogen related receptor (ERR) signaling pathway from Tox21 library (AID 1224849; calls by dose curve; note: nearly all actives have a fitted effect of over 15% in size); settings: ERR reporter cell line, ONE-Glo luciferase, 18 h; at 92.4 µM (top of the series) unless noted
Outline: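 Quantitative HTS in agonist format: NTP ERR cell line, compounds transferred in DMSO after 6 h plating, 18 h incubation at 37 C, ONE-Glo luminescence endpoint.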

[19] = qHTS assay to identify small molecule agonists of H2AX - cell viability counter screen (AID 1224847; calls by dose curve;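 note: wild-type CHO-K1 cells; top concentration of the series differs between compounds; nearly all actives have a fitted effect of over 30% in size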)
Outline: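 Cells plated first: CHO-K1, 1000 per well in 10% FBS medium, incubated overnight at 37C. Then 15-point compound titration added (final DMSO 0.76%) for 3 hr. Finally CellTiter-Glo added and luminescence read.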

[20] = qHTS assay to identify small molecule antagonists of the retinoic acid receptor (RAR) signaling pathway (AID 1159552; note: nearly all actives have a fitted effect of over 50% in size)
Outline: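 Cells of the C3RL4 line were seeded, incubated overnight, then dosed with compounds in DMSO followed immediately by retinol (1 uM final). Six hours later luciferase detection reagent went in; signal was measured after 30 min at RT.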
% is set by controls: 0 for no effect and ±100 for the full control effect.

Chain of Luciferin 4-monooxygenase (Photinus pyralis) (P08659 whole entry, looked up): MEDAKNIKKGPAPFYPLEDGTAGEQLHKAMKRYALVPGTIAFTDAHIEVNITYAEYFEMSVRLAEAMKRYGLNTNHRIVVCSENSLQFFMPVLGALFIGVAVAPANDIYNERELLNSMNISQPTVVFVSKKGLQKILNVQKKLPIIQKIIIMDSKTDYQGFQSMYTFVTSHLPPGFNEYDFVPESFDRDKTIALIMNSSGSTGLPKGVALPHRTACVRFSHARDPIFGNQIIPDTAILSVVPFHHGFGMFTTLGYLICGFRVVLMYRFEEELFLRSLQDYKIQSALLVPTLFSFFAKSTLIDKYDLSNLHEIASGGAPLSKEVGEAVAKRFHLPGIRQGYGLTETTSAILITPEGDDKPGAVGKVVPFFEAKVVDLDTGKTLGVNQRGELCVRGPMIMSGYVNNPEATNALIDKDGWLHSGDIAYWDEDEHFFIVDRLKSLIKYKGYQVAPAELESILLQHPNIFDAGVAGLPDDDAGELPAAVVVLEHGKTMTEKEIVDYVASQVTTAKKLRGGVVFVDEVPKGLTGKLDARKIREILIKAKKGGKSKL
Chain of Thyrotropin receptor (Homo sapiens) (P16473 whole entry, looked up): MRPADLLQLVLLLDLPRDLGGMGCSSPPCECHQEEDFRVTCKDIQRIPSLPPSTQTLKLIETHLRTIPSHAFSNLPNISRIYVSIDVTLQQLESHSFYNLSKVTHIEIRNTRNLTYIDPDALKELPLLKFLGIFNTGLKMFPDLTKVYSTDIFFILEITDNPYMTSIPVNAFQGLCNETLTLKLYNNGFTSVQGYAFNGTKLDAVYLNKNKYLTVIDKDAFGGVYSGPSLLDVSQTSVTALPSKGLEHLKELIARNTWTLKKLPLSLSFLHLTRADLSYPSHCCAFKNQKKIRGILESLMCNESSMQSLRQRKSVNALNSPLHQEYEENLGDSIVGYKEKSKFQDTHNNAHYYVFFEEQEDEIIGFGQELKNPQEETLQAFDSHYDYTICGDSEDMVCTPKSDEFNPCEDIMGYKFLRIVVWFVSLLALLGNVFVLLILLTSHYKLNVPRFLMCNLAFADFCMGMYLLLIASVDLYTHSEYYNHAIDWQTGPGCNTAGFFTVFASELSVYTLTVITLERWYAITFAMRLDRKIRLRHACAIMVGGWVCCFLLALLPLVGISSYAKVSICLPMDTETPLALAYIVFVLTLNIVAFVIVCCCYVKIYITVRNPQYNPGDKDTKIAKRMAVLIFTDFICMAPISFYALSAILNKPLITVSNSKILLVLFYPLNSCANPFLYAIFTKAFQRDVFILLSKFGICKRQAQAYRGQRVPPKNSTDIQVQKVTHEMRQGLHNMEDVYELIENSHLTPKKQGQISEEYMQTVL
Chain of Nuclear receptor subfamily 1 group I member 3 (Homo sapiens) (Q14994 whole entry, looked up): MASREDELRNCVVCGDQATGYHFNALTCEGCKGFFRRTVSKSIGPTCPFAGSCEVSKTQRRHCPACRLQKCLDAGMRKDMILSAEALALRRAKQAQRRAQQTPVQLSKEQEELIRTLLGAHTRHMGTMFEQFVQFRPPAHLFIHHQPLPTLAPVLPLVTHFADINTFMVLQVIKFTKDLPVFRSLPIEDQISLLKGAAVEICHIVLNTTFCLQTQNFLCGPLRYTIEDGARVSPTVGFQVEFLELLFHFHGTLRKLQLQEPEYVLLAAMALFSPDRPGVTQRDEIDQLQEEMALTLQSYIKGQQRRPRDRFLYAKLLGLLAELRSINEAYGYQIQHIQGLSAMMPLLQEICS

CCCC(=O)C(CC)Sc1ccoc1C (stereo unspecified)
inactive: outcome [1] | Potency [2] | outcome [3] | Potency [4] | outcome [5] | outcome [6] | outcome [7] | Potency [8] | outcome [9] | Potency [10] | outcome [11] | outcome [12] | outcome [13] | outcome [14]

CCc1ncc(C)[nH]1
inactive: outcome [1] | Potency [2] | outcome [3] | Potency [4] | outcome [5] | outcome [6] | outcome [7] | Potency [8] | outcome [9] | Potency [10] | outcome [11] | outcome [12] | outcome [14]

NC(=O)CC[C@@H](N)C(=O)O
inactive: outcome [1] | Potency [2] | outcome [3] | Potency [4] | outcome [5] | outcome [6] | Potency [8] | outcome [9] | Potency [15] | Potency [16] | Potency [10] | outcome [11] | outcome [12] | outcome [13] | outcome [17] | activity change, positive = activation [18] 1.56% [at 42.5 µM] | outcome [14]

CC/C=C\CCCCCCCCCCOC(C)=O
inactive: outcome [1] | Potency [2] | outcome [3] | Potency [4] | outcome [5] | outcome [7] | Potency [8] | outcome [9] | Potency [15] | Potency [16] | Potency [10] | outcome [12] | outcome [19] | outcome [17] | activity change, positive = activation [18] 0.807% | outcome [14]

O=S(=O)(O)c1ccc(Cl)cc1
inactive: outcome [1] | Potency [2] | outcome [3] | Potency [4] | outcome [5] | outcome [6] | outcome [7] | Potency [8] | outcome [9] | outcome [11] | outcome [12] | outcome [13] | outcome [14]

CCCCCCCCCCCBr
inactive: outcome [1] | Potency [2] | outcome [3] | Potency [4] | outcome [5] | outcome [6] | outcome [7] | Potency [8] | outcome [9] | outcome [11] | outcome [12] | outcome [13] | outcome [19] | outcome [14]

O=c1[nH]c(=O)c2cn[nH]c2[nH]1
inactive: outcome [1] | Potency [2] | outcome [3] | Potency [4] | outcome [5] | outcome [7] | Potency [8] | outcome [9] | Potency [15] | Potency [16] | outcome [12] | outcome [13] | activity change, positive = activation [18] -22.5% | outcome [14]

Nc1nc(Cl)cc(Cl)n1
inactive: outcome [1] | Potency [2] | outcome [3] | Potency [4] | outcome [5] | outcome [6] | outcome [7] | outcome [9] | Potency [15] | Potency [16] | outcome [11] | outcome [12] | outcome [13] | outcome [17] | activity change, positive = activation [18] -1.17% | outcome [14]

CCC(C)SSC(C)CC (stereo unspecified)
inactive: outcome [1] | Potency [2] | outcome [3] | Potency [4] | outcome [5] | outcome [6] | outcome [9] | Potency [10] | outcome [11] | outcome [12] | outcome [13] | outcome [19] | outcome [14]

Cc1cc(O)c(Cl)cc1C
inactive: outcome [1] | Potency [2] | outcome [3] | Potency [4] | outcome [5] | outcome [6] | outcome [7] | Potency [8] | outcome [9] | Potency [10] | outcome [11] | outcome [12] | outcome [13] | outcome [19] | outcome [14]

N[C@H]1C(O)O[C@H](CO)[C@@H](O)[C@@H]1O (stereo partly specified)
inactive: outcome [20] | Potency [2] | outcome [3] | Potency [4] | outcome [5] | outcome [6] | outcome [7] | Potency [8] | outcome [9] | Potency [15] | Potency [16] | Potency [10] | outcome [11] | outcome [12] | outcome [19] | outcome [17] | activity change, positive = activation [18] 3.25% [at 42.5 µM] | outcome [14]

CCCCS
inactive: outcome [1] | Potency [2] | outcome [3] | Potency [4] | outcome [5] | outcome [6] | outcome [7] | Potency [8] | outcome [9] | Potency [10] | outcome [12] | outcome [13] | outcome [19] | outcome [14]

CCCc1ncc(C(=O)O)s1
inactive: outcome [1] | Potency [2] | outcome [3] | Potency [4] | outcome [5] | outcome [6] | outcome [7] | Potency [8] | outcome [9] | Potency [15] | Potency [16] | outcome [11] | outcome [12] | outcome [13] | outcome [19] | outcome [17] | activity change, positive = activation [18] 3.45% [at 42.5 µM] | outcome [14]

CC(=O)O[C@@H]1CC2C3CCc4cc(OC(=O)c5ccccc5)ccc4C3CCC2(C)[C@H]1OC(C)=O (stereo partly specified)
inactive: outcome [1] | Potency [2] | outcome [3] | Potency [4] | outcome [5] | outcome [6] | outcome [7] | Potency [8] | outcome [9] | Potency [10] | outcome [11] | outcome [12] | outcome [13] | outcome [14]

CCCC(=O)OC
inactive: outcome [1] | Potency [2] | outcome [3] | Potency [4] | outcome [5] | outcome [6] | outcome [9] | Potency [10] | outcome [11] | outcome [12] | outcome [13] | outcome [14]

NCC1CCC(C(=O)Oc2ccc(CCC(=O)O)cc2)CC1 (stereo unspecified)
inactive: outcome [1] | Potency [2] | outcome [3] | Potency [4] | outcome [5] | outcome [6] | outcome [7] | Potency [8] | outcome [9] | Potency [10] | outcome [11] | outcome [12] | outcome [13] | outcome [14]

C=COCCCCO
inactive: outcome [1] | Potency [2] | outcome [3] | Potency [4] | outcome [5] | outcome [6] | outcome [9] | Potency [15] | Potency [16] | Potency [10] | outcome [11] | outcome [12] | outcome [13] | outcome [19] | activity change, positive = activation [18] -29.3% | outcome [14]

From PubChem BioAssay (Tox21)
